# Assay results reported in PubChem BioAssay (Tox21).
# Records with an inconclusive call do not appear. Activity calls are given as the source filed them. Calls follow the shape of the full dose curve.
# Target: Acetylcholinesterase (Homo sapiens) (UniProt P22303)
# Assay: Acetylcholinesterase (AChE) small molecule antagonists: colormetric cell-based qHTS assay (AID 1347395); also: nearly all actives have a fitted effect of over 30% in size; also: potency is read from the fitted curve at half-maximal effect
# Settings: SH-SY5Y cells AChE activity, colorimetric (Ellman); series mostly up to 115 µM; activity, negative = inhibition: at the top concentration
# Method in brief: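 Endogenous AChE of human neuroblastoma SH-SY5Y cells was measured with an Ellman-type DTNB/acetylthiocholine mix. Compound pretreatment lasted 30 min at 37 C; substrate reaction ran 90 min at 37 C.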
# % is scaled to controls: 0 for no effect and ±100 for the full control effect.
# Sequence of Acetylcholinesterase (Homo sapiens) (P22303 whole entry, looked up): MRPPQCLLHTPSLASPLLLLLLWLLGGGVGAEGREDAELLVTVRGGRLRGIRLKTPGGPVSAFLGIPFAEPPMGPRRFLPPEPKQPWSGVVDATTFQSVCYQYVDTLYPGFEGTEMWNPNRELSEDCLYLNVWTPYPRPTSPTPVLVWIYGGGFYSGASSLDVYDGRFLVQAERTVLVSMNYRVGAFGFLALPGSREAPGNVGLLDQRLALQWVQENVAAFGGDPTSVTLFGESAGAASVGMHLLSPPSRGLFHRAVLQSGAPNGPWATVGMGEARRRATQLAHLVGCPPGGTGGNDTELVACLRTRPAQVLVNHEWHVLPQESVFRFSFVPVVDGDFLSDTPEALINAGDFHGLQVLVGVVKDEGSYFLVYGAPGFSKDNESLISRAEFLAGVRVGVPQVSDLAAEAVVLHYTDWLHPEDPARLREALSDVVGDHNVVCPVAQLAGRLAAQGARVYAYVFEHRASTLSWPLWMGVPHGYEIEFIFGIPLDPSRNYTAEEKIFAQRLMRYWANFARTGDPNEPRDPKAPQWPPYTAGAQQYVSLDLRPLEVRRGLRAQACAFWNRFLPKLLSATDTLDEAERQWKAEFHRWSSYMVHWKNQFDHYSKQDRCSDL
SMILES,"activity, negative = inhibition",Potency
O=Cc1ccccc1S(=O)(=O)O,1.23% (inactive),
CC1(C)COCN1,-3.63% (inactive),
NCc1cccc(CN)c1,-0.224% (inactive),
N#CCc1ccc(Cl)cc1Cl,-0.828% (inactive),
CCN(CC)c1ccc(C=O)c(O)c1,,39.9 µM (active)
CCCC(CCC)(C(=O)OCC)C(=O)OCC,-1.77% [at 52.9 µM] (inactive),
Cc1cc(C)c(C(=O)O)c(C)c1,-4.35% (inactive),
C[C@H]1O[C@H](O[C@H]2[C@H](O)[C@@H](O)[C@@H](O[C@H]3[C@H](O)[C@@H](O)[C@H](O)O[C@@H]3CO)O[C@@H]2CO)[C@H](O)[C@@H](O)[C@@H]1N[C@H]1C=C(CO)[C@@H](O)[C@H](O)[C@H]1O,1.63% [at 52.9 µM] (inactive),
CCC(C)(C)C1CCC(O)CC1 (stereo not given),-3.15% (inactive),
CCCCCCC(=O)O,,inactive
CCCCC(CC)COCCCN (stereo not given),-3% (inactive),
Fc1ccccc1-c1ccccc1,0.883% (inactive),
Cc1ccc2c(ccc3ccccc32)c1,-1.94% (inactive),
Cc1cc(C2CCCCC2)n(O)c(=O)c1,-1.81% [at 52.9 µM] (inactive),
NC(=O)Cc1cccc2ccccc12,0.867% (inactive),
CCCCCC1CCC(=O)O1 (stereo not given),1.95% (inactive),
CC(C)(Oc1ccc(C2CC2(Cl)Cl)cc1)C(=O)O (stereo not given),,inactive
CC/C=C\CCCCCO,3.93% (inactive),
CCCCN=C(N)N=C(N)N,1.53% [at 52.9 µM] (inactive),
O=C(O)c1[nH]n(-c2ccc(S(=O)(=O)O)cc2)c(=O)c1N=Nc1ccc(S(=O)(=O)O)cc1,,inactive

SMILES,"activity, negative = inhibition",Potency
C#CC(C)(O)CC(C)C (stereo not given),-0.0931% (inactive),
O=C(O)c1ccccc1C(=O)O,,inactive
CC(C)Oc1ccc2c(=O)c(-c3ccccc3)coc2c1,,inactive
CCCCCCCCCCCCCCCCCCOCCO,0.0969% [at 23.6 µM] (inactive),
COc1ccc(Cl)cc1C(=O)NCCc1ccc(S(=O)(=O)NC(=O)NC2CCCCC2)cc1,,inactive
CC1(C)OC[C@@H]2O[C@@]3(C(=O)O)OC(C)(C)O[C@H]3[C@@H]2O1,,inactive
CCC(CO)(CO)CO,5.46% (inactive),
CC[C@@H]([C@H](C)O)n1ncn(-c2ccc(N3CCN(c4ccc(OC[C@@H]5CO[C@@](Cn6cncn6)(c6ccc(F)cc6F)C5)cc4)CC3)cc2)c1=O,1.69% [at 52.9 µM] (inactive),
Cc1ccc(S(=O)(=O)NCl)cc1,,inactive
O=C(O)CCCC[P+](c1ccccc1)(c1ccccc1)c1ccccc1,1.14% [at 52.9 µM] (inactive),
C=Cc1ccc(O)c(OC)c1,3.59% (inactive),
CCO[Si](C)(CCCOCC1CO1)OCC (stereo not given),0.167% (inactive),
C[C@]12CCC(=O)C=C1CC[C@H]1[C@@H]3CC[C@](O)(C(=O)CO)[C@@]3(C)C[C@H](O)[C@@]12F,3.52% [at 52.9 µM] (inactive),
COC(=O)CCCC(=O)O,2.94% (inactive),
CCCCCCCCCCCCCBr,2.77% (inactive),
CC(C)c1cc2c(cc1S(=O)(=O)O)[C@@]1(C)CCC[C@@](C)(C(=O)O)[C@@H]1CC2,0.841% [at 52.9 µM] (inactive),
O=C(c1ccc(O)c(O)c1)c1ccc(O)cc1O,5.16% (inactive),
C[C@]12CC[C@@H]3c4ccc(O)cc4CC[C@H]3[C@@H]1CC[C@H]2O,,inactive
CC(C)c1cc(C(C)C)cc(C(C)C)c1,0.0039% (inactive),
NC(=O)c1ccc([N+](=O)[O-])cc1Cl,,inactive

# Target: Acetylcholinesterase (Homo sapiens) (UniProt P22303)
# Assay: Acetylcholinesterase (AChE) small molecule antagonists: enzyme-based qHTS assay (AID 1347397); also: nearly all actives have a fitted effect of over 55% in size
# Settings: Potency: AChE enzyme activity inhibition; outcome: AChE enzyme activity inhibition; series mostly up to 115 µM; activity change, negative = inhibition: at the top concentration
# Method in brief: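 Human recombinant acetylcholinesterase; substrate acetylthiocholine; thiocholine quantified with DTNB (colorimetric). Compound preincubation 30 min RT; reaction 10 min RT.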
SMILES,"activity change, negative = inhibition",Potency
O=Cc1ccccc1S(=O)(=O)O,1.05% (inactive),
CC1(C)COCN1,0.682% (inactive),
NCc1cccc(CN)c1,,inactive
N#CCc1ccc(Cl)cc1Cl,3.45% (inactive),
CCN(CC)c1ccc(C=O)c(O)c1,-13.6% (inactive),
CCCC(CCC)(C(=O)OCC)C(=O)OCC,-0.54% [at 53 µM] (inactive),
Cc1cc(C)c(C(=O)O)c(C)c1,-2.34% (inactive),
C[C@H]1O[C@H](O[C@H]2[C@H](O)[C@@H](O)[C@@H](O[C@H]3[C@H](O)[C@@H](O)[C@H](O)O[C@@H]3CO)O[C@@H]2CO)[C@H](O)[C@@H](O)[C@@H]1N[C@H]1C=C(CO)[C@@H](O)[C@H](O)[C@H]1O,0.892% [at 53 µM] (inactive),
CCC(C)(C)C1CCC(O)CC1 (stereo not given),1.14% (inactive),
CCCCCCC(=O)O,,inactive
CCCCC(CC)COCCCN (stereo not given),-0.393% (inactive),
Fc1ccccc1-c1ccccc1,0.273% (inactive),
Cc1ccc2c(ccc3ccccc32)c1,-0.136% (inactive),
Cc1cc(C2CCCCC2)n(O)c(=O)c1,5.67% [at 53 µM] (inactive),
NC(=O)Cc1cccc2ccccc12,0.402% (inactive),
CCCCCC1CCC(=O)O1 (stereo not given),-0.267% (inactive),
CC(C)(Oc1ccc(C2CC2(Cl)Cl)cc1)C(=O)O (stereo not given),,inactive
CC/C=C\CCCCCO,-0.268% (inactive),
CCCCN=C(N)N=C(N)N,0.81% [at 53 µM] (inactive),
O=C(O)c1[nH]n(-c2ccc(S(=O)(=O)O)cc2)c(=O)c1N=Nc1ccc(S(=O)(=O)O)cc1,,inactive

SMILES,"activity change, negative = inhibition",Potency
C#CC(C)(O)CC(C)C (stereo not given),1.48% (inactive),
O=C(O)c1ccccc1C(=O)O,,inactive
CC(C)Oc1ccc2c(=O)c(-c3ccccc3)coc2c1,,inactive
CCCCCCCCCCCCCCCCCCOCCO,1.34% [at 23.6 µM] (inactive),
COc1ccc(Cl)cc1C(=O)NCCc1ccc(S(=O)(=O)NC(=O)NC2CCCCC2)cc1,,inactive
CC1(C)OC[C@@H]2O[C@@]3(C(=O)O)OC(C)(C)O[C@H]3[C@@H]2O1,,inactive
CCC(CO)(CO)CO,0% (inactive),
CC[C@@H]([C@H](C)O)n1ncn(-c2ccc(N3CCN(c4ccc(OC[C@@H]5CO[C@@](Cn6cncn6)(c6ccc(F)cc6F)C5)cc4)CC3)cc2)c1=O,-0.481% [at 53 µM] (inactive),
Cc1ccc(S(=O)(=O)NCl)cc1,,inactive
O=C(O)CCCC[P+](c1ccccc1)(c1ccccc1)c1ccccc1,0.554% [at 53 µM] (inactive),
C=Cc1ccc(O)c(OC)c1,-0.409% (inactive),
CCO[Si](C)(CCCOCC1CO1)OCC (stereo not given),0.138% (inactive),
C[C@]12CCC(=O)C=C1CC[C@H]1[C@@H]3CC[C@](O)(C(=O)CO)[C@@]3(C)C[C@H](O)[C@@]12F,0.88% [at 53 µM] (inactive),
COC(=O)CCCC(=O)O,0.0041% (inactive),
CCCCCCCCCCCCCBr,0% (inactive),
CC(C)c1cc2c(cc1S(=O)(=O)O)[C@@]1(C)CCC[C@@](C)(C(=O)O)[C@@H]1CC2,1.17% [at 53 µM] (inactive),
O=C(c1ccc(O)c(O)c1)c1ccc(O)cc1O,3.2% (inactive),
C[C@]12CC[C@@H]3c4ccc(O)cc4CC[C@H]3[C@@H]1CC[C@H]2O,,inactive
CC(C)c1cc(C(C)C)cc(C(C)C)c1,0% (inactive),
NC(=O)c1ccc([N+](=O)[O-])cc1Cl,,inactive
